# Test results: paper PMC10668032, “Altered binding affinity of SIX1-Q177R correlates with enhanced WNT5A and WNT pathway effector expression in Wilms tumor”
# Whole data set: some 33,000 sequences, median “e-score” near -0.053, cut for the highest 2% near 0.38. Many of the other results were omitted from the sample, so the highest values are more common in it than they were.
# Target: T1, SIX1 homeodomain (reference allele) (human, UniProt Q15475 108-198)
# T1 sequence: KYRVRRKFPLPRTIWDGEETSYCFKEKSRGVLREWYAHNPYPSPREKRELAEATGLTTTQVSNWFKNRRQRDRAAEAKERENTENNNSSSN
# Test: universal protein binding microarray; Universal all-10-mer PBM (8x60K, AMADID 030236), 300 nM GST-tagged protein, Alexa Fluor 488 anti-GST; buffer, salt, pH and temperature not stated (as in Berger); high values mean tight binding
# Conditions: protein: ivt; tags: N-terminal GST; dsDNA, one strand shown
# How it was run: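 Homeodomains fused to GST were made by in vitro transcription/translation and measured by anti-GST western blot with a recombinant GST standard curve. At 300 nM final concentration, they were applied in duplicate to universal 'all 10-mer' protein binding microarrays (8×60K format).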
row,Sequence,binding signal [E-score]
1,GACCGATA,0.352 ± 0.0178
2,CGGGGAGA,0.182 ± 0.0823
3,CCCTGATA,0.36 ± 0.00422
4,ATACCATA,0.3938 ± 0.0037
5,CGGGATAG,0.268 ± 0.0112
6,TCATCCGA,0.255 ± 0.0149
7,ACCTATCG,0.236 ± 0.0191
8,ATCTCTCA,0.252 ± 0.0252
9,AACACCGA,0.228 ± 0.0289
10,GTATCGAC,0.405 ± 0.0127
11,CACACCGG,0.224 ± 0.0376
12,CTAATATC,0.339 ± 0.0352
13,TATGATAA,0.17 ± 0.026
14,ATCGGAAA,0.159 ± 0.00362
15,AAATGATA,0.415 ± 0.0488
16,CGAAGATA,0.325 ± 0.0496
17,ATAGATGA,0.287 ± 0.0197
18,CACTAATA,0.215 ± 0.00278
19,GATGGGTA,0.223 ± 0.0133
20,GTATCCTA,0.409 ± 0.00666
21,AGTTATCC,0.295 ± 0.00593
22,ATCCGATA,0.466 ± 0.00646

row,Sequence,binding signal [E-score]
1,GATGATCA,0.315 ± 0.00602
2,AGGGTGAT,0.366 ± 0.00952
3,CTTGATCC,0.361 ± 0.00995
4,CAGGATAC,0.365 ± 0.0177
5,AAATACCG,0.178 ± 0.0267
6,CCGTATTA,0.322 ± 0.00404
7,CAGGGATA,0.328 ± 0.0119
8,AGACGGAT,0.402 ± 0.0158
9,CCTATGTA,0.156 ± 0.0122
10,ATCTATCG,0.23 ± 0.0219
11,AGTAGATC,0.321 ± 0.0238
12,CCTGATCG,0.197 ± 0.0659
13,ATCCCAAC,0.189 ± 0.0265
14,TGGGATAA,0.176 ± 0.0405
15,TAGGTATA,0.382 ± 0.0292
16,ACACCCCG,0.353 ± 0.0394
17,CATATGAG,0.19 ± 0.0156
18,GTAATCTA,0.15 ± 0.0468
19,ATACTTGA,0.222 ± 0.103
20,GAGCGATA,0.344 ± 0.042
21,GGGCTAGA,0.209 ± 0.0223
22,CCAATCCG,0.224 ± 0.0167

row,Sequence,binding signal [E-score]
1,ATCTGATG,0.156 ± 0.0564
2,GGTATCTA,0.426 ± 0.0126
3,ATATCAGG,0.403 ± 0.0398
4,CGATAGTA,0.263 ± 0.0297
5,TATATCCA,0.335 ± 0.0312
6,ATCGATCG,0.256 ± 0.037
7,GGTATGTA,0.2127 ± 0.00178
8,AGTATCAT,0.473 ± 0.0218
9,AACTATCC,0.281 ± 0.0413
10,GATCCCGA,0.377 ± 0.0296
11,ATAGCTAC,0.163 ± 0.0342
12,AATGTATC,0.363 ± 0.0137
13,GGATCGTA,0.383 ± 0.00451
14,AGATGGAT,0.328 ± 0.00364
15,ACCTGATA,0.401 ± 0.0362
16,AATCCGCA,0.204 ± 0.0414
17,CGGATCAG,0.443 ± 0.0116
18,AGGTATGG,0.177 ± 0.0177
19,GACACACC,0.165 ± 0.101
20,CGACACCG,0.427 ± 0.0217
21,TACCGATA,0.375 ± 0.0115
22,GATACAGA,0.268 ± 0.0783

row,Sequence,binding signal [E-score]
1,ATACGCAC,0.254 ± 0.00836
2,ATACTCGC,0.34 ± 0.069
3,GATATTTA,0.157 ± 0.127
4,AACATATA,0.235 ± 0.0646
5,ATCCCCCC,0.423 ± 0.0283
6,ACGATACT,0.439 ± 0.00647
7,AGATGAGA,0.224 ± 0.0832
8,GATCTGAC,0.238 ± 0.00706
9,CTCGGATA,0.375 ± 0.00642
10,TCCGCCGA,0.252 ± 0.00841
11,ACCCGGAA,0.184 ± 0.00414
12,ATACTGAA,0.173 ± 0.0413
13,CGCGACAC,0.254 ± 0.0327
14,CGCATCGA,0.208 ± 0.103
15,CGGTATAA,0.294 ± 0.0192
16,CTGTATGA,0.187 ± 0.0219
17,GAGACGCC,0.155 ± 0.0256
18,AGATAGGA,0.175 ± 0.0479
19,ATACTGCC,0.3133 ± 0.000361
20,CGTATTAG,0.174 ± 0.0547
21,ATCGCTGA,0.226 ± 0.0497
22,CTATCTCC,0.217 ± 0.0476

row,Sequence,binding signal [E-score]
1,AGAGTATC,0.465 ± 0.0179
2,TCTCACCA,0.259 ± 0.00728
3,ACACCGGA,0.364 ± 0.0193
4,TAAGGATA,0.276 ± 0.0458
5,CCCGGGTA,0.228 ± 0.0421
6,GTTATACA,0.151 ± 0.064
7,GTATTATA,0.377 ± 0.042
8,ATTATAAT,0.151 ± 0.0936
9,TATACCAA,0.347 ± 0.016
10,GATAGGGA,0.376 ± 0.00884
11,AATATCCT,0.282 ± 0.0516
12,CGGGTGTA,0.265 ± 0.0586
13,ATCGCAAC,0.198 ± 0.0486
14,CAGATACA,0.355 ± 0.0318
15,AGATAGCC,0.247 ± 0.0195
16,AATGAGAT,0.278 ± 0.0395
17,AAGGTATG,0.201 ± 0.00407
18,ATACTCTA,0.268 ± 0.0991
19,TAATCCAA,0.1853 ± 0.00116
20,ACCCATCT,0.204 ± 0.0603
21,ATTATATC,0.329 ± 0.0838
